An excerpt weighted towards active compounds, which were near 10% of everything screened.
HP1b binding inh = HP1-beta chromodomain-methylated histone interaction inhibition. 390,000 tested, 0.56% active. P83916. AID 540317. AlphaScreen HP1-beta / biotin-H3K9me3 peptide binding. Potency, µM (doses to about 114 µM), for the others: at the top dose activity change, negative = inhibition, hits mostly inhibitors; further: potency means the concentration at half of the fitted maximal effect; nearly all actives have a fitted effect of over 70% in size
Target sequence (P83916 whole entry, looked up): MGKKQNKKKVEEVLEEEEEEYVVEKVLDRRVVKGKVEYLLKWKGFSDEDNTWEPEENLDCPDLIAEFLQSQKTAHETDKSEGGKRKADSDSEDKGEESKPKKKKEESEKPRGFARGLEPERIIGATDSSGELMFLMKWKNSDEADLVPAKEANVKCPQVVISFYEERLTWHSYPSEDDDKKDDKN
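HP1-beta protein (50 nM final) preincubated 30 min at room temperature with biotinylated H3(1-18)K9me3 peptide (50 nM) in PBS pH 7.4, 0.01% Tween-20, then compound added for 30 min. AlphaScreen streptavidin donor/nickel chelate acceptor beads (10 ug/mL final), 30 min dark, luminescence read.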
JMJD2A Tudor inh = blocks the human JMJD2A Tudor domain. AID 504339. AlphaScreen JMJD2A-Tudor / H3K4me3 peptide binding. Potency, µM (series often up to 114 µM), without a hit: at the highest dose activity change, negative = inhibition, hits mostly inhibitors. 390,000 tested, 4.4% active; further: potency means the concentration at half of the fitted maximal effect; on the % scale 0 is the no-effect control and ±100 the full control effect; nearly all actives have a fitted effect of over 50% in size
CtBP-E1A inh = inhibitors of CtBP/E1A interaction; AlphaScreen GST-E1A/His-CtBP binding, 1536-well; active compounds read low; activity change, % (concentration not given with the values); 340,000 tested, 0.49% active; in the data active means activity change below about -65%; inconclusive means mostly about -30% to -63%; further: on the % scale 0 is the no-effect control and ±100 the full control effect
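Homogeneous bead-based format: GST-tagged E1A captured on glutathione donor beads, His-tagged CtBP on nickel acceptor beads; compounds precede bead addition by 2 h at 37 °C.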
BAZ2B block = inhibitors of human BAZ2B bromodomain | AlphaScreen BAZ2B-H3K14Ac peptide displacement | Potency, µM (titrated, usually from 114 µM), inactives show at the top dose activity change, negative = inhibition, actives largely listed as inhibitors | Q9UIF8 | 360,000 tested, 4.4% active; further: potency means the concentration at half of the fitted maximal effect; on the % scale 0 is the no-effect control and ±100 the full control effect; nearly all actives have a fitted effect of over 60% in size
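Multi-concentration screen (max 110 uM) measuring displacement of acetylated histone H3 peptide from BAZ2B by AlphaScreen, using 50 nM protein, 50 nM peptide and 10 ug/mL streptavidin donor plus Ni-chelate acceptor beads.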
Six1-Eya2 inh = inhibitors of human Six1/Eya2 interaction. AlphaScreen GST-Six1/His-Eya2 binding, biochemical; active compounds read low. activity change, % (no concentration beside the values). 360,000 tested, 0.56% active; in the data active means activity change below about -65%; inconclusive means mostly about -30% to -63%; further: on the % scale 0 is the no-effect control and ±100 the full control effect
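Compounds are tested against tagged Six1 and Eya2 proteins bridged by glutathione donor and nickel acceptor beads; after a one-hour incubation at 37 °C without light, AlphaScreen emission is recorded.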
G9a block = inhibitors of human histone lysine methyltransferase G9a; G9a H3K9 monomethylation, AlphaScreen, 2 h; AID 504332; 350,000 tested, 8.8% active; Potency, µM (highest dose often 102 µM), for inactives: at the highest dose activity, negative = inhibition, most hits filed as inhibitors; Q96KQ7; further: potency means the concentration at half of the fitted maximal effect; on the % scale 0 is the no-effect control and ±100 the full control effect; nearly all actives have a fitted effect of over 75% in size
Target sequence (Q96KQ7 913-1193 limits assumed): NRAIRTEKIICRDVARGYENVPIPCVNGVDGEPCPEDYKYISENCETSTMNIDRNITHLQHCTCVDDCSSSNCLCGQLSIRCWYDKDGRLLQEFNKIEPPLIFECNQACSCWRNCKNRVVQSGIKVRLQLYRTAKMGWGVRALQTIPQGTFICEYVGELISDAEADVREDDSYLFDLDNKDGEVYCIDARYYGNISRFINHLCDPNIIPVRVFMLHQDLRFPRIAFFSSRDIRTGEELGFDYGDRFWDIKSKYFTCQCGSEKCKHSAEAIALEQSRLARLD
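Signal arises when biotinylated H3K9 peptide, once monomethylated, bridges streptavidin donor and antibody-captured acceptor beads. Enzyme at 20 nM was preincubated 15 min with test compounds; peptide 500 nM and SAM 20 uM then reacted for 2 h.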
* hit, by the source's call; ? = inconclusive; . = not tested or not shown; ! = not confirmed by another sample; [ ] = remark or other dose. Unless noted, the call rests on the fitted dose curve; in most records, active means well fitted inhibition curve with a large enough effect; inconclusive means small, poorly fitted or top-dose-only effect; inactive means no such curve, though single readings can be large or run the other way.

SMILES	HP1b binding inh	JMJD2A Tudor inh	CtBP-E1A inh	BAZ2B block	Six1-Eya2 inh	G9a block
COc1ccc(CC(C)N2CCN(c3cccc(C(F)(F)F)c3)CC2)cc1OC (centres undefined)	-3%	?	-17	?	-15	?
Cc1cccc(C)c1OCCCCN1CCCCC1	?	28µM*	.	?	-1	79µM*
Clc1ccc(-c2nnc(N3CCCC3)nn2)cc1	?	-30%	-19	?	-27	7.1µM*
Cc1ccc(/C=C/c2nc3ccccc3s2)s1	469%	332%	73	215%	79	10%[2.33 µM]
Cc1noc(NS(=O)(=O)c2ccc(N/C=C/C(=O)c3ccncc3)cc2)c1C	11%	-16%	-29	-9%	-24	-42%[59 µM]
O=C(O)c1ccccc1C(=O)NNc1ccc(Cl)cc1Cl	35%	-9%	.	-28%	5	2.8µM*
C#CCOCCOCCOCCNc1nc(N2CCN(C(=O)[C@H](CC(N)=O)n3cc(C(N)[C@H](C)CC)nn3)CC2)nc(N2CCN(C(=O)[C@H](CC(N)=O)n3cc(C(N)[C@@H](C)CC)nn3)CC2)n1 (some centres undefined)	33%	22µM*	-9	.	-15	.
COC(=O)C1=C(C)N(c2ccc(F)cc2)C(=O)C1	61%	-11%[57.1 µM]	1	12%	26	45µM*
COc1ccc(CCNC(=O)c2cc(=O)[nH]c3ccc(S(=O)(=O)N4CCCCC4C)cc23)cc1OC (centres undefined)	21%	-25%	.	-19%	.	2%[59 µM]
Cc1ccc(S(=O)(=O)N(C)C)cc1NC(=O)COC(=O)/C(=C/c1ccc(F)cc1)c1cccs1	32%	-21%	2	-24%	-9	?
CC(=O)Nc1sc2c(c1C(c1ccc(Cl)cc1)N1CCOCC1)CCCC2 (centres undefined)	?	?	-5	?	-11	45µM*
COCCCNC(=S)N/N=C/c1ccc(O)cc1O	16%	50µM*	-93*	6.3µM*	-90*	4%
CCOC(=O)c1c(C)c(C(=O)NCc2ccco2)c(C)n1Cc1ccccc1	-31%	35µM*	-7	?	-3	?
CN(C)c1ccc(CNc2nc(-c3ccccc3)nn2S(C)(=O)=O)cc1	?	56µM*	?	35µM*	?	28µM*
COc1cc(/C=C/CN2CCC(CO)(CC3CCCCO3)CC2)ccc1O (centres undefined)	2%	-16%	-17	-24%	-1	56µM*
Cc1ccc(OCc2ccc(-c3nc(C#N)c(N4CCC(C)CC4)o3)o2)cc1	-21%	-34%	.	?	.	10µM*
Cc1ccc([N+](=O)[O-])cc1N=Nc1c(C)[nH]n(C(N)=S)c1=O	43%	-5%	.	-2%	-1	-20%
Nc1c(C(=O)CCC(=O)O)oc2ccc(Cl)cc12	19%	-18%	0	5%	-1	56µM*
COc1ccc(-c2ccc(SCC(=O)Nc3nccs3)nn2)cc1OC	70%	?	86	-36%	141	4%
CCC(=O)Nc1ccc(-c2nnc(SCC(=O)NCC3CCCO3)n2C)cc1 (centres undefined)	25%	-10%	1	3%	4	8.9µM*
COc1ccc(/C=C2\CCc3ccccc3C2=O)cc1OC	3%	-26%	-21	-32%	-12	?
Cc1nc2nc(C)c(NS(=O)(=O)c3ccc4c(c3)CCCC4)c(=O)n2[nH]1	-16%	4%	-7	-6%	2	71µM*
O=C(c1ccccn1)N1CCN(S(=O)(=O)c2cccc(Br)c2)CC1	2%	-9%	0	5%	4	21%[2.33 µM]
COc1ccc(C2=NN(CCC(=O)NCc3cccs3)C(=O)CC2)cc1	15%	6%	6	1%	4	-4%
O=C(O)c1ccccc1C(=O)NNc1ccc(F)cc1	-24%	40µM*	1	-21%	4	?
SMILES	HP1b binding inh	JMJD2A Tudor inh	CtBP-E1A inh	BAZ2B block	Six1-Eya2 inh	G9a block
C/C(=N\NC(=S)Nc1ccccc1C)c1ccc(O)cc1	?	?	0	?	-9	35µM*
O=C(C1CCCN(Cc2cc(Br)ccc2O)C1)N1CCCCC1 (centres undefined)	-7%	7.9µM*	5	50µM*	3	25µM*
COc1cc(Nc2nc(SCc3ccccc3Cl)nc3ccccc23)cc(OC)c1	45%	-1%	.	4%	.	21%[59 µM]
CCN(CC(=O)Nc1cccc(C(C)=O)c1)S(=O)(=O)c1ccc(OC)cc1	16%	-7%	-2	10%	5	-12%[59 µM]
O=C(Nc1cccnc1)c1cc(-c2cccc(Cl)c2)on1	3%	25µM*!	5	4%	-1	10%
COC(=O)C1C(C(=O)OC)C1(c1ccccc1)c1ccccc1 (centres undefined)	20%	-3%	-1	-13%	14	10%
Cc1nn(C)c(-c2n[nH]c(=S)n2-c2ccccc2)c1Cl	19%	35µM*	4	3%	-5	3.2µM*
O=C(Cn1cnc2cc([N+](=O)[O-])ccc2c1=O)NC1CCS(=O)(=O)C1 (centres undefined)	27%	-17%	-7	?	-11	50µM*
COC(=O)[C@@]1(Cc2ccc(F)cc2)[C@H]2c3cc(C(=O)N4CCCC4)n(CCSCCO)c3C[C@H]2CN1C(=O)c1ccccc1	.	.	0	.	-1	.
C=CCn1c(SCc2ccc(C#N)cc2)nnc1-c1cccc(OC)c1	13%	2%	-1	-2%	8	1%
CN(C(=O)COC(=O)COc1ccc(N(C)S(=O)(=O)c2ccc(Cl)cc2)cc1)c1ccccc1	58%	-17%	.	.	13	.
CCOc1c(Br)cc(CNc2ccc(N3CCOCC3)cc2)cc1OC	?	50µM*	?	25µM*	?	11µM*
O=C(OCC#CCSc1nnc(-c2c[nH]c3ccccc23)o1)c1ccc(F)cc1	.	-24%	.	.	.	.
COCCn1c(C(=O)N2CCCC2)cc2c1C[C@H]1CN(C(=O)c3ccccc3)[C@@](Cc3ccc(F)cc3)(C(=O)OC)[C@@H]21	15%	-23%	-2	?	-5	?
CCC(CC)N1CCN(CC2CC=CCC2)CC1 (centres undefined)	?	1.8µM*	4	.	-8	10µM*
Cc1c(NC(=S)NC(=O)c2cc3ccccc3o2)c(=O)n(-c2ccccc2)n1C	7%	-10%	-2	4%	2	21%[59 µM]
Cn1c(C(O)C(O)c2ccccc2)nc2ccccc21 (centres undefined)	37%	-7%	.	-3%	0	3%
Cc1cccc(Cn2c(=O)n(-c3ccccc3C)c(=O)c3c2c2cc(C)ccc2n3C)c1	64%	21%	.	-7%	.	9%[59 µM]
O=C(Nc1ccc2c(c1)OCO2)c1cnc2n(c1=O)CCS2	25%	-12%	7	11%	0	?
CCC(=O)N1c2ccc(S(=O)(=O)N3CCC(C)CC3)cc2CC1C (centres undefined)	31%	-13%	.	.	.	9%[59 µM]
CCc1c(C)[nH]n(-c2nc(-c3cccc([N+](=O)[O-])c3)cs2)c1=O	-14%	?	-5	-1%	-17	0%[59 µM]
NC(=O)c1ccc(NC(=O)c2ccc3c(c2)CCN3S(=O)(=O)c2ccccc2)cc1	48%	2%	2	-12%	0	42%
O=c1[nH]c(=S)[nH]c2sccc12	?	3.5µM*	-4	-29%	14	10µM*

Screens (PubChem BioAssay)
